Here are results for 15 compounds from PubChem BioAssay AID1745853 (National Center for Advancing Translational Sciences (NCATS), 2022).

Screen size: about 25,000 compounds; about 970 (3.9%) were called active. About 8% were inconclusive and are not listed. How the calls were made is not given here. What follows is part of a selection rich in actives, with near analogues and random picks from the rest.

What all share (assay): Primary Screen for Target Class Profiling of Small Molecule Inhibitors of Methyltransferases
Experiment [1] deals with Catechol O-methyltransferase (Homo sapiens) (UniProt P21964). Particulars: purified enzyme, MTase-Glo SAH luminescence; activity change, negative = inhibition: at 40 µM, stronger effect = lower value; outcome: 40 uM. The source says:
(§1) PI: Matthew D. Hall Ph.D. and Quinlin M. Hanson Ph.D.
(§2) National Center for Advancing Translational Sciences (NCATS)
(§3) National Institute of Health (NIH), Rockville, MD
(§4) Target class profiling (TCP) is a chemical biology approach amenable to investigating understudied biological targets. TCP is achieved by developing a generalizable assay platform and applying it to screen a curated set of compound libraries against representative members of a target class. Small molecule methyltransferases (SMMTase) are a subclass of methyltransferase that act on metabolites to modulate signaling pathways, metabolize xenobiotics, or balance the available methyl pool. We screened four curated libraries totaling 27,574 unique compounds against the SMMTases nicotinamide N-methyltransferase (NNMT), phenylethanolamine N-methyltransferase (PNMT), histamine N-methyltransferase (HNMT), glycine N-methyltransferase (GNMT), catechol O-methyltransferase (COMT), and guanidinoacetate N-methyltransferase (GAMT). The data generated by this TCP can be leveraged for informed tool molecule development. For example, in the associated publication we identified a chemotype of HNMT-selective inhibitors. Additionally, we identified a putative SMMTase-selective inhibitor with potential as a tool molecule for studying broader methyltransferase biology.
(§5) High-through put screening assays were developed at the National Center for Advancing Translational Science (NCATS) for the enzymes NNMT, PNMT, HNMT, GNMT, COMT, and GAMT. Enzymatic activity was measured as a function of SAM cofactor conversion using the MTase Glo kit (Promega) for all enzymes. All assays were performed in 1536-well format with substrates and SAM concentrations at KM values. Enzyme concentration and assay timing were optimized for 10-20% SAM conversion. Initial screening of 27,574 compounds was done as single-point assays using the highest compound concentration (40 uM). […] These compounds were replated in 11-point dose response and assayed against NNMT, PNMT, HNMT, GNMT, COMT, GAMT, and a counter-assay. The IC50 and efficacy (maximal response) values were determined for each dose-response curve. These values are also accounted for in the area under the curve (AUC) values.
(§6) PROTOCOL TABLE (as described by Inglese J, Shamu CE and Guy RK. 2007)
(§7) SEQUENCE No. (e.g., 1, 2, 3, etc.); […] (e.g., Cells, Incubation, Reagent, etc.); VALUE; DESCRIPTION.
(§8) 1; Reagent; 2 uL; SMMTase Enzyme (2x) in reaction buffer, columns 1- 48.
(§9) 2; Reagent; 1 uL; SAM (4x) in reaction buffer, columns 1-48.
(§10) 3; Controls; 23 nL; DMSO in column 4; sinefungin in DMSO (0 uM - 40 uM) in 7-point 1:2 dilution series (n = 2) in column 2.
(§11) 4; Compounds; 23 nL; Columns 5-48.
(§12) 5; Reagent; 1 uL; Substrate (4x) in reaction buffer, columns 2-48.
(§13) 6; Time; 20-30 min; Incubation.
(§14) 7; Reagent; 1 uL; MTase-Glo reagent (5X), columns 1-48.
(§15) 8; Time; 30 min; Incubation.
(§16) 9; Reagent; 5 uL; MTase-Glo Detection reagent, columns 1-48.
(§17) 10; Time; 30 min; Incubation, luminescence evolution.
(§18) 11; Detection; Luminescence; ViewLux uHTS Microplate Imager (PerkinElmer).
(§19) NOTES (numbers refer to Sequence numbers above)
(§20) 1, 2, 5. White Medium Binding Greiner 1536-well plates (Cat #789175-F, Greiner Bio-One, Monroe, NC); Reaction buffer: 50 mM Tris, pH 8.0, 3 mM MgCl2, 1 mM EDTA, 50 mM NaCl, 1 mM DTT, and 0.1 mg/mL BSA. Evaporation was prevented by covering assay plates with metal lids containing holes to allow gas diffusion.
(§21) 1. Six SMMTase were profiled: HNMT, GNMT, PNMT, COMT, NNMT, GAMT
(§22) 5. The corresponding substrate was used for each enzyme: HNMT - 5.3 uM Histamine; GNMT - >500 uM Glycine; PNMT - 16.2 uM Norephinephrine; COMT - 13.7 uM Norephinephrine; NNMT - 3.8 uM Nicotinamide; GAMT - 2.5 uM Guanidinoacetate.6, 8, 10. Room temperature
(§23) 6. Final reaction conditions: 10 nM COMT, 5 uM SAM, 15 uM norepinephrine, 50 mM Tris, pH 8.0, 3 mM MgCl2, 1 mM EDTA, 50 mM NaCl, 1 mM DTT, and 0.1 mg/mL BSA; refer to tables 2 and S1 for specific timing.
8. […]

For experiment [2], the target named is Glycine N-methyltransferase (Homo sapiens) (UniProt Q14749). Particulars: purified enzyme, MTase-Glo SAH luminescence; measured here: GNMT inhibition; at 40 µM; stronger effect = lower value.
Excerpt: as §1, §2, §3, §4, §5, §6, §7, §8, §9, §10, §11, §12, §13, §14, §15, §16, §17, §18, §19, §20, §21, §22, §23
8. […]

The target in experiment [3] is Guanidinoacetate N-methyltransferase (Homo sapiens) (UniProt Q14353). Particulars: purified enzyme, MTase-Glo SAH luminescence; measured here: GAMT inhibition; at 40 µM; stronger effect = lower value.
Excerpt: as §1, §2, §3, §4, §5, §6, §7, §8, §9, §10, §11, §12, §13, §14, §15, §16, §17, §18, §19, §20, §21, §22, §23
8. […]

Experiment [4] concerns the target Histamine N-methyltransferase (Homo sapiens) (UniProt P50135). As to conditions: purified enzyme, MTase-Glo SAH luminescence; measured here: HNMT inhibition; at 40 µM; stronger effect = lower value.
Excerpt: as §1, §2, §3, §4, §5, §6, §7, §8, §9, §10, §11, §12, §13, §14, §15, §16, §17, §18, §19, §20, §21, §22, §23
8. […]

Experiment [5] concerns the target Nicotinamide N-methyltransferase (Homo sapiens) (UniProt P40261). As to conditions: purified enzyme, MTase-Glo SAH luminescence; measured here: NNMT inhibition; at 40 µM; stronger effect = lower value.
Excerpt: as §1, §2, §3, §4, §5, §6, §7, §8, §9, §10, §11, §12, §13, §14, §15, §16, §17, §18, §19, §20, §21, §22, §23
8. […]

Experiment [6] has as its target Phenylethanolamine N-methyltransferase (Homo sapiens) (UniProt P11086). As to conditions: purified enzyme, MTase-Glo SAH luminescence; measured here: PNMT inhibition; at 40 µM; stronger effect = lower value.
Excerpt: as §1, §2, §3, §4, §5, §6, §7, §8, §9, §10, §11, §12, §13, §14, §15, §16, §17, §18, §19, §20, §21, §22, §23
8. […]
On the % scale 0 is the no-effect control and ±100 the full control effect.

Histamine N-methyltransferase (Homo sapiens), sequence (P50135 whole entry, looked up): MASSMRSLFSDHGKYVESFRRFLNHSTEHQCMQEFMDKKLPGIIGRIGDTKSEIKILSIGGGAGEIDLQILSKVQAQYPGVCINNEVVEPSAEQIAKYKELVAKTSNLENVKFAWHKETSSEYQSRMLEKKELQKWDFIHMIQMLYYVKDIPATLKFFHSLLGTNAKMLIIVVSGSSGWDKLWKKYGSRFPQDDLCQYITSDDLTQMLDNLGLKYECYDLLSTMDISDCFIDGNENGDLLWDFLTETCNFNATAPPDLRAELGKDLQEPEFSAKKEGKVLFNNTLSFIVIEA
Catechol O-methyltransferase (Homo sapiens), sequence (P21964 whole entry, looked up): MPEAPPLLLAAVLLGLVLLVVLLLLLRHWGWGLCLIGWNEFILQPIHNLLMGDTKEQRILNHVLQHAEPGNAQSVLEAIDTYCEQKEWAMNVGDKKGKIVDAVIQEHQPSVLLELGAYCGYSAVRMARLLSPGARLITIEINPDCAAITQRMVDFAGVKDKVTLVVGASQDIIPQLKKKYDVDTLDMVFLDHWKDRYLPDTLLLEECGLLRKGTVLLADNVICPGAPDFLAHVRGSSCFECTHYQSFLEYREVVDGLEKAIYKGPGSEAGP
Glycine N-methyltransferase (Homo sapiens), sequence (Q14749 whole entry, looked up): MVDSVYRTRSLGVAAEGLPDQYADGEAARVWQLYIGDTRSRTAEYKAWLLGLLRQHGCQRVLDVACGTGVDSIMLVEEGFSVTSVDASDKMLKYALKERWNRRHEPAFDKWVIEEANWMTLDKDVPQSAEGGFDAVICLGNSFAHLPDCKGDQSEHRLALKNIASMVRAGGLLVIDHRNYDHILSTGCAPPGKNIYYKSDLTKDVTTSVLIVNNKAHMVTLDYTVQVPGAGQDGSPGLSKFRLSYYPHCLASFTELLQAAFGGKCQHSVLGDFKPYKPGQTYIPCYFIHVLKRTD
Nicotinamide N-methyltransferase (Homo sapiens), sequence (P40261 whole entry, looked up): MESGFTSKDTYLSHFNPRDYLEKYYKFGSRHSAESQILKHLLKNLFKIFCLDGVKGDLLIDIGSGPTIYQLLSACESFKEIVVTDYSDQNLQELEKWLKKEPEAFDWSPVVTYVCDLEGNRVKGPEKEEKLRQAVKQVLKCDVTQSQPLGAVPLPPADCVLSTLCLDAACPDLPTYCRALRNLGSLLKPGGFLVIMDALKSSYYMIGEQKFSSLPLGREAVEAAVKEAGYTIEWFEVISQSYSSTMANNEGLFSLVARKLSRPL
Phenylethanolamine N-methyltransferase (Homo sapiens), sequence (P11086 whole entry, looked up): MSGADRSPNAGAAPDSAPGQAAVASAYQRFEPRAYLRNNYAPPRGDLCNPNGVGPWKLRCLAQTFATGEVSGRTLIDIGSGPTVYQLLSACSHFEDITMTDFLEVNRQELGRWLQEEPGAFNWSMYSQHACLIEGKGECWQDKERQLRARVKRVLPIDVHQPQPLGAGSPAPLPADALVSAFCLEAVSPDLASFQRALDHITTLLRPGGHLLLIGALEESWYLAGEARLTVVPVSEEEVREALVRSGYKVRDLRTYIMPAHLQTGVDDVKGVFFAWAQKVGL

Turning to `Cc1cc2c(cc3n2CC(C)(C(=O)NC2CCCCC2)N(C2CCCCCC2)C3=O)o1` (stereo not given), the activity change, negative = inhibition was 3.65% (inactive) in experiment [1]; 2.96% in experiment [2]; 9.51% in experiment [3]; 3.49% in experiment [4]; -0.25% in experiment [5]; -2.76% in experiment [6].

For `Cc1ccc(C)c(Cn2nc3n(C)c(=O)c4ccc(C(=O)NC5CCCCC5)cc4n3c2=O)c1`, the activity change, negative = inhibition in experiment [1] is 4.71% (inactive); in experiment [2] it was -4.89%; in experiment [3], 0.055%; in experiment [4] it was 2.18%; in experiment [5], 5.92%; in experiment [6] it was 6.36%.

For `COc1cc2c(cc1O)NC(=O)CC2c1cn[nH]c1-c1cc(C)ccc1C` (stereo not given), the activity change, negative = inhibition in experiment [1] is -43% (active); in experiment [2] it was -48.4%; in experiment [3] it was -38.7%; in experiment [4], -60.8%; in experiment [5], -38.3%; in experiment [6], -13.5%.

`O=C(C1CCCC1)N1CCCC(c2noc(COc3ccccc3)n2)C1` (stereo not given): the activity change, negative = inhibition in experiment [1] is -7.8% (inactive); in experiment [2], -8.83%; in experiment [3], -9.57%; in experiment [4] it was -5.83%; in experiment [5], -18.3%; in experiment [6], -10.2%.

In the case of `Cc1ccc(OCCC2CCN(C(=O)Cn3cnc4c3c(=O)n(C)c(=O)n4C)C2)cc1` (stereo not given), the activity change, negative = inhibition in experiment [1] is -5.48% (inactive); in experiment [2] it was -7.34%; in experiment [3] it was -5.09%; in experiment [4], -2.32%; in experiment [5], -21%; in experiment [6], -7.16%.

Turning to `O=C(C1CC1)N1CCn2c(nn(-c3ccc(F)cc3)c2=O)C1`, the activity change, negative = inhibition in experiment [1] is -5% (inactive); in experiment [2], -3.41%; in experiment [3], -8.31%; in experiment [4], -2.04%; in experiment [5], -9.2%; in experiment [6], -5.36%.

Regarding `Cc1c(NS(=O)(=O)c2cccc3c2C(=O)c2ccccc2C3=O)c(=O)n(-c2ccccc2)n1C`, the activity change, negative = inhibition in experiment [1] was -6.91% (inactive); in experiment [2], -20.9%; in experiment [3], 3.01%; in experiment [4], -5.26%; in experiment [5], -8.5%; in experiment [6], -27%.

Regarding `CCCn1c(=O)c2cc(Cl)ccc2n2c(SCC(=O)Nc3cccc(Cl)c3)nnc12`, the activity change, negative = inhibition in experiment [1] was -3.39% (inactive); in experiment [2] it was -7.66%; in experiment [3], -0.122%; in experiment [4] it was 1.87%; in experiment [5], -14%; in experiment [6] it was -4.95%.

In the case of `Cc1cccc(-c2nnn3c2nc(N2CCC(C)CC2)c2ccccc23)c1`, the activity change, negative = inhibition in experiment [1] is -0.09% (inactive); in experiment [2] it was -5.45%; in experiment [3], 0.818%; in experiment [4], 1.53%; in experiment [5], -1.89%; in experiment [6] it was -5.11%.

Turning to `CC1(C(=O)NC2CCCCC2)Cn2c(nc3ccccc32)C(=O)N1CCCc1ccccc1` (stereo not given), the activity change, negative = inhibition in experiment [1] was -0.028% (inactive); in experiment [2], -0.457%; in experiment [3], 2.95%; in experiment [4] it was -0.222%; in experiment [5] it was 2.79%; in experiment [6], -1.29%.

Consider `CN(CCc1ccccn1)c1ncccc1CNC(=O)C1CCc2ccccc21` (stereo not given), for which the activity change, negative = inhibition in experiment [1] was -4.9% (inactive); in experiment [2], -5.71%; in experiment [3], -6.23%; in experiment [4], -3.62%; in experiment [5] it was -10.6%; in experiment [6] it was -5.62%.

As to `COc1ccccc1-c1[nH]nc2ncc(C(=O)N3CCN(Cc4ccccc4)CC3)nc12`, the activity change, negative = inhibition in experiment [1] is -63.8% (active); in experiment [2], -70.9%; in experiment [3], -63.7%; in experiment [4], -73.4%; in experiment [5] it was -59.4%; in experiment [6], -76.7%.

With `CCOc1ccc(CNC(=O)c2ncn3c2C(=O)N(C2CC2)C(C)(C(=O)NCc2ccccc2Cl)C3)cc1` (stereo not given), the activity change, negative = inhibition in experiment [1] is 11.3% (inactive); in experiment [2] it was 1.47%; in experiment [3], 2.43%; in experiment [4], 7.45%; in experiment [5], 1.94%; in experiment [6] it was 7.97%.

In the case of `Cc1cc(C[C@@H]2COC[C@@H]2NC(=O)c2cccc(-n3nc(C)cc3C)c2)on1`, the activity change, negative = inhibition in experiment [1] was -7.5% (inactive); in experiment [2], -5.02%; in experiment [3], -7.68%; in experiment [4] it was -5.59%; in experiment [5], -12.1%; in experiment [6] it was -25.6%.

Regarding `CCn1ccnc1CN(C)C(=O)c1cc(COc2ccccc2F)[nH]n1`, the activity change, negative = inhibition in experiment [1] was 4.03% (inactive); in experiment [2], -2.18%; in experiment [3], -0.135%; in experiment [4], -1.52%; in experiment [5] it was -4%; in experiment [6] it was -1.63%.
